Data published in PubChem BioAssay AID602127 (Broad Institute, 2011).
Potency and affinity values are given separately. Activity calls are given as the source filed them.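 The calls were made as follows: active = every repeat test judged active, meaning a falling signal with potency within twice the top valid dose; inconclusive = repeat tests disagree on the call; inactive = every repeat test inactive, including signal moving upward.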

Target: Cyclin-dependent kinase 2 (Homo sapiens) (UniProt P24941)
Test: CDK2 kinase inhibitors, off-target check, dose response, selectivity assay for Dyrk1A inhibitor project, biochemical, cherry-picked samples (AID 602127)
Settings: CDK2/cyclin A kinase, ADP-Glo luminescence, 60 min; series mostly up to 10 µM

Question: `COc1ccc2c(c1)[nH]c1c(C)nccc12` was tested. Which outcome did it give?
Answer: inactive
